Assay results reported in the supplement of paper PMC10849652.
Of roughly 7,900 targets only a part is listed; those with a hit were picked by preference. About 0.6% of all pairs of compound and target were hits.

Assays:
Test in all cases: log2 fold change, soluble protein after heating vs DMSO (PISA); higher = thermal stabilisation; K562 cells, 10 uM, 30 min; active = over 0.2 and 3.5 SD of the protein, either way, in both replicates (recomputed)
[1] = compound: CC[C@@H]1C(=O)N(C)c2cnc(Nc3ccc(C(=O)NC4CCN(C)CC4)cc3OC)nc2N1C1CCCC1
In short: (§1)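 K562 cells at 2×10^6 cells/mL were exposed to 10 μM compound for 30 min, then aliquots were heated for 3 min across 48°C-58°C, pooled, and extracted in PBS containing 0.5% NP-40 at 4°C. The supernatant after 21,000xg for 90 min was taken as soluble protein and measured by TMTpro 16plex LC-MS/MS with channel sums equalised. Thermal stability is reported relative to control samples, with values from duplicates. Fold changes are given on a log2 scale.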

volasertib = compound: CC[C@@H]1C(=O)N(C)c2cnc(Nc3ccc(C(=O)N[C@H]4CC[C@H](N5CCN(CC6CC6)CC5)CC4)cc3OC)nc2N1C(C)C [volasertib]
In short: as §1

[2] = compound: CC[C@H](C)N1C=C(C2=C(C=C(C=C21)C3=CN=C(C=C3)N4CCNCC4)C(=O)NCC5=C(C=C(NC5=O)C)C)C
In short: as §1

epoxomicin = compound: CC[C@H](C)[C@@H](C(=O)N[C@@H]([C@@H](C)O)C(=O)N[C@@H](CC(C)C)C(=O)[C@]1(CO1)C)NC(=O)[C@H]([C@@H](C)CC)N(C)C(=O)C [epoxomicin]
In short: as §1

[3] = compound: CCn1c(C(=O)N(C2CC2)C2CC2)cc2c3c(ncn3C)c(Nc3cc(C)n(C)n3)nc21
In short: as §1

[4] = compound: CCn1cc(-c2ccnc3[nH]c(-c4cccc(CN(C)C)c4)cc23)c(-c2ccc(NC(=O)N(C)C)cc2)n1
In short: as §1

[5] = compound: CN(C)CC(=O)Nc1ccc2[nH]c(=O)c3ccccc3c2c1
In short: as §1

rosiglitazone = compound: CN(CCOC1=CC=C(C=C1)C[C@H]2C(=O)NC(=O)S2)C3=CC=CC=N3 (racemic) [rosiglitazone]
In short: as §1

[6] = compound: CN1C2=C(C3=C1C(=O)N(N=C3)CC4=CC(=CC=C4)N)SC(=C2)S(=O)C
In short: as §1

[7] = compound: CN1CCC(CNc2ccc3ncc(-c4cccc(OC(F)(F)F)c4)n3n2)CC1
In short: as §1

Measured: log2 fold change

FRA10AC1 isoform 3 (UniProt Q70Z53)
Chain of UniProt Q70Z53 (Q70Z53 whole entry, looked up): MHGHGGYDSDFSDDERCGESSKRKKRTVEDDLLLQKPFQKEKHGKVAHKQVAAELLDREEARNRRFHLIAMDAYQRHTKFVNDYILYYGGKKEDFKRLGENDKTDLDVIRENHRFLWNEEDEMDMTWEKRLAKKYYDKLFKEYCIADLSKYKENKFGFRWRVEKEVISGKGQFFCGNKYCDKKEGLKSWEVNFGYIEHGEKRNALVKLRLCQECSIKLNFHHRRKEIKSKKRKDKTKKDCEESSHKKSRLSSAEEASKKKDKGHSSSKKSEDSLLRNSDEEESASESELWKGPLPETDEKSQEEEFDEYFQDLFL
active: volasertib -0.613
inactive: [1] -0.086 | [2] -0.034 | epoxomicin 0.041 | [3] -0.058 | [4] 0.025 | [5] -0.013 | rosiglitazone 0.115 | [6] 0.093 | [7] 0.057

IFT80 isoform 3 (UniProt Q9P2H3)
Chain of UniProt Q9P2H3 (Q9P2H3 whole entry, looked up): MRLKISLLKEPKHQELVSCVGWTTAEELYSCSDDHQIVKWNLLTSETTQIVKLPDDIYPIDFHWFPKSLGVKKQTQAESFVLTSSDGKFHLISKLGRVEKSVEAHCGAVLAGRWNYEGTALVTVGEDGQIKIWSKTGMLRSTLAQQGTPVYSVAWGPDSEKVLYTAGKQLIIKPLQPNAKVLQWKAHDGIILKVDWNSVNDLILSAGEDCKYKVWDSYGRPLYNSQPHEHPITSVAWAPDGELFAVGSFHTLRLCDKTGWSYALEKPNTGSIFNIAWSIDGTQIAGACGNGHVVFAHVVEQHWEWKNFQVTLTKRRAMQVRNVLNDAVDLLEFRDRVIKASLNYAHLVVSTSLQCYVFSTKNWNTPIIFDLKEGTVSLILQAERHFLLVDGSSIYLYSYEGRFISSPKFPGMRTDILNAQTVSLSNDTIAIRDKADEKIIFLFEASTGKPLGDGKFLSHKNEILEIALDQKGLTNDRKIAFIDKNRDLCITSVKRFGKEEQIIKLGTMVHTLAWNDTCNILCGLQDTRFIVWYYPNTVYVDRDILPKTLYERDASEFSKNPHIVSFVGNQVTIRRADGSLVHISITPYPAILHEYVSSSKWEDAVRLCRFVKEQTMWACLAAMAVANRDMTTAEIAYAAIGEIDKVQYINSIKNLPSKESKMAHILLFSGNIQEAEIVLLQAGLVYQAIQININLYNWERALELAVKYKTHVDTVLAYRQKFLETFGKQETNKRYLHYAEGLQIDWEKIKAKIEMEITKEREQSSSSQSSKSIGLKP
active: volasertib -0.232
inactive: [1] 0.039 | [2] 0.072 | epoxomicin 0.053 | [3] 0.008 | [4] -0.09 | [5] 0.095 | rosiglitazone 0.028 | [6] -0.084 | [7] -0.157

GOLGB1 isoform 2 (UniProt Q14789)
Chain of UniProt Q14789 (Q14789 whole entry, looked up): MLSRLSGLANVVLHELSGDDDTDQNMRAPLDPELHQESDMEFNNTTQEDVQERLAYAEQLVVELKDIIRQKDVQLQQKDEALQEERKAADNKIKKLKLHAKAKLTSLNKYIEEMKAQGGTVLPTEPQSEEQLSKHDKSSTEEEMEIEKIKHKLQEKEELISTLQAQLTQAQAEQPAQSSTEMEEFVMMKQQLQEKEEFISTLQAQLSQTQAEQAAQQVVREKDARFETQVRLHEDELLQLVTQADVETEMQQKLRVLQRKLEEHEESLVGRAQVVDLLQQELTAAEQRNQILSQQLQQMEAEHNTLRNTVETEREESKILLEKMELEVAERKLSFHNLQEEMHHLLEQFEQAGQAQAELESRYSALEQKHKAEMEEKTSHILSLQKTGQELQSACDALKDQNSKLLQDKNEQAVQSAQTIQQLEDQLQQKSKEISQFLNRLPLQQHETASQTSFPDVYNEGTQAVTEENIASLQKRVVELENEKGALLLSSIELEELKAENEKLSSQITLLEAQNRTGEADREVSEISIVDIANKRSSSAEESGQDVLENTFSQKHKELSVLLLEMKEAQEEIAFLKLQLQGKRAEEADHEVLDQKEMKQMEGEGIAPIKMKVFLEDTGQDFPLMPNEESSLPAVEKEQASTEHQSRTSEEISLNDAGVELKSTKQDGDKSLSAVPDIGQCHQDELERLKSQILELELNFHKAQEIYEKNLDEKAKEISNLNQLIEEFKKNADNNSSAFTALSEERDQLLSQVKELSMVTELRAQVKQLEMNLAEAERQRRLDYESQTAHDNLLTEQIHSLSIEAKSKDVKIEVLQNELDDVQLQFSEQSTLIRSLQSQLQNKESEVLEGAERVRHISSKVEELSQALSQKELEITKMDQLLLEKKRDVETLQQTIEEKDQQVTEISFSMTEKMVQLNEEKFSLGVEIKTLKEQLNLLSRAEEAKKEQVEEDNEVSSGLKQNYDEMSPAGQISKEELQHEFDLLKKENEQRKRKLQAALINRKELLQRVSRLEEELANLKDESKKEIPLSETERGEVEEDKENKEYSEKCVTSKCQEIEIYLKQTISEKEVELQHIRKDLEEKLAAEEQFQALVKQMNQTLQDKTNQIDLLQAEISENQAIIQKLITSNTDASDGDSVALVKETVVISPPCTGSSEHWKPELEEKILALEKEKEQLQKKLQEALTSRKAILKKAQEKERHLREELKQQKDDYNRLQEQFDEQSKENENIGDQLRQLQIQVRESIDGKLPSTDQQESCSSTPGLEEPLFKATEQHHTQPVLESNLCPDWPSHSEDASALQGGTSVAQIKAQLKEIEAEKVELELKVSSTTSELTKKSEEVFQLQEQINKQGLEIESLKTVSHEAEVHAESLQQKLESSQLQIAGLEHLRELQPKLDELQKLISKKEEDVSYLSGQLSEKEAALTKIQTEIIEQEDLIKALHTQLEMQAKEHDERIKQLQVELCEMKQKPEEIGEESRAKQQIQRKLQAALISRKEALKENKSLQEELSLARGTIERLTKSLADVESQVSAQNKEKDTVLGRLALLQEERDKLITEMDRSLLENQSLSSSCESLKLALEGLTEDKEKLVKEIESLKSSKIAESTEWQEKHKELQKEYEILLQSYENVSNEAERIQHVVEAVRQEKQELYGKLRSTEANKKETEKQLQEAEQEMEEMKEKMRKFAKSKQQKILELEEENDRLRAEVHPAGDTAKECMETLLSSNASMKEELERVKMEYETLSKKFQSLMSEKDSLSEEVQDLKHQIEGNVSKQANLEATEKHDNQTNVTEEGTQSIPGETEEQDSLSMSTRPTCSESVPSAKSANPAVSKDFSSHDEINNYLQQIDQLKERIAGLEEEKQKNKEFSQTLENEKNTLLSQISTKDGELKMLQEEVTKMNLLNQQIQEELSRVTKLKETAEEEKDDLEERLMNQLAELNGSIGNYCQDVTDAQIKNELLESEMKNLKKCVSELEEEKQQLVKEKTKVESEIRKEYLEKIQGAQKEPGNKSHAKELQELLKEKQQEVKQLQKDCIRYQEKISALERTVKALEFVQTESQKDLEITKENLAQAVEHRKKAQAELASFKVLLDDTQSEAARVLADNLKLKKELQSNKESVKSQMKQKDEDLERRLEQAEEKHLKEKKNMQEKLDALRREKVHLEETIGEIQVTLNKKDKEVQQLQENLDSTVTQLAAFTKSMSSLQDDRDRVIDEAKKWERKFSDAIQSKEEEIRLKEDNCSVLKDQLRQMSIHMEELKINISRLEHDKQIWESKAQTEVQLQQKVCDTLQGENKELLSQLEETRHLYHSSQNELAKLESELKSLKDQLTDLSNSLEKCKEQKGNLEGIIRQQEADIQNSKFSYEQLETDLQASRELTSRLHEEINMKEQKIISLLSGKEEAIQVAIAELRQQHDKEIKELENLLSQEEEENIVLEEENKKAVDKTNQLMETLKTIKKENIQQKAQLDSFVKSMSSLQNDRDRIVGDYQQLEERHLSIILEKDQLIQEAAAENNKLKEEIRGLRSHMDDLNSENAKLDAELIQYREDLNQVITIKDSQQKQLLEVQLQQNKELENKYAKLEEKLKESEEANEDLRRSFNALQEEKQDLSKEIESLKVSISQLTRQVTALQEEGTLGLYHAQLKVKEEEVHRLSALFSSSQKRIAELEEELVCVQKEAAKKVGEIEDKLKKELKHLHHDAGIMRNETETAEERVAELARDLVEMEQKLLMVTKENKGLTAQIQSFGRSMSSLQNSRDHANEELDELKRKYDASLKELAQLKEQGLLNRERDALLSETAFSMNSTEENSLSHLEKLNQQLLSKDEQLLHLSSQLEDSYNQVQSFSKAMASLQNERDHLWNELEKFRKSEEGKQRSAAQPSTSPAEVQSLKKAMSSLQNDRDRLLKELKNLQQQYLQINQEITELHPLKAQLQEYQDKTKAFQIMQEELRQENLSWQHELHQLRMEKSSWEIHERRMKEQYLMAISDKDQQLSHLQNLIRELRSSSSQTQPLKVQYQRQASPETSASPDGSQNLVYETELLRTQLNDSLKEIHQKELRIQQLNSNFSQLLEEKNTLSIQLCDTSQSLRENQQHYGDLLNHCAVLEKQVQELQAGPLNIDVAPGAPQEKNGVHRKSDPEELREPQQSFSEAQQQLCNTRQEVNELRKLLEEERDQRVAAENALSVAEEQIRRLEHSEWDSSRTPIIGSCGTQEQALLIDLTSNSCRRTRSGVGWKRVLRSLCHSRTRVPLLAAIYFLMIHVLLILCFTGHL
inactive: [1] 0.009 | volasertib -0.17 | [2] -0.052 | epoxomicin -0.185 | [3] 0.082 | [4] 0.05 | [5] -0.061 | rosiglitazone 0.004 | [6] 0.148 | [7] -0.009

GLUD2 (UniProt P49448)
Chain of UniProt P49448 (P49448 whole entry, looked up): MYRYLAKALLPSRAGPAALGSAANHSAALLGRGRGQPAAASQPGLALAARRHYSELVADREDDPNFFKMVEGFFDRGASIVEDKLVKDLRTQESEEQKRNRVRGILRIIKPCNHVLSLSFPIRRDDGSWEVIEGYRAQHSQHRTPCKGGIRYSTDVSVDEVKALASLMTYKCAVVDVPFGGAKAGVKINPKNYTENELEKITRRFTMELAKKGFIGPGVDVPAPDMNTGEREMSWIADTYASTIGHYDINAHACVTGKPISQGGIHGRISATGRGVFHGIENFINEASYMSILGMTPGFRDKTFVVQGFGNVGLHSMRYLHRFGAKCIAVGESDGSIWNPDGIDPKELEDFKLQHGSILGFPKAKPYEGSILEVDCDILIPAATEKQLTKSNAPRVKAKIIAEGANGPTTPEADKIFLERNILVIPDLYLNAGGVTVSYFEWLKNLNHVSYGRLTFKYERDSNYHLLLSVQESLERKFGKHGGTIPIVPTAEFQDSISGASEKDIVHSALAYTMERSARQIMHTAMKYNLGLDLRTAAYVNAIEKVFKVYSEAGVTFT
inactive: [1] 0.13 | volasertib 0.252 | [2] 0.068 | epoxomicin -0.07 | [3] 0.034 | [4] -0.219 | [5] 0.021 | rosiglitazone 0.002 | [6] -0.022 | [7] 0.071

HSPA8 (UniProt P11142)
inactive: [1] 0.001 | volasertib 0.113 | [2] -0.007 | epoxomicin 0.008 | [3] 0.012 | [4] -0.002 | [5] -0.037 | rosiglitazone -0.019 | [6] -0.034 | [7] 0.079
